# Assay outcomes as filed in PubChem.
# An excerpt weighted towards active compounds, which were near 12% of everything screened.
# Sfp PPTase inh: blocks B. subtilis Sfp PPTase activity | Q9F4F7 | 3.5% of 310,000 active | Biochemical Sfp PPTase activity, qHTS | Potency, µM, without a hit: largest response in the series, negative = inhibition, usual class: inhibitors | AID 1490;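 note: the enzyme is Sfp with the accession as filed and its product quenches rhodamine fluorescence; 0% = enzyme reaction without inhibitor and -100% = no enzyme wells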
#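 Step 1, compound plus 15 nM Sfp-PPTase, 15 min, room temperature. Step 2, add rhodamine-CoA (5 uM) and BHQ-2-YbbR (12.5 uM). Step 3, read 525/598 nm fluorescence at 0 and 30 min.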
# HP1b binding inh: blocks HP1-beta chromodomain binding to methylated histone tails; AlphaScreen HP1-beta / biotin-H3K9me3 peptide binding; 0.56% of 390,000 active; Potency, µM (series often up to 114 µM), inactives show top-dose activity change, negative = inhibition, actives largely listed as inhibitors; P83916; note: nearly all actives have a fitted effect of over 70% in size
#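 HP1-beta protein (50 nM final) preincubated 30 min at room temperature with biotinylated H3(1-18)K9me3 peptide (50 nM) in PBS pH 7.4, 0.01% Tween-20, then compound added for 30 min. AlphaScreen streptavidin donor/nickel chelate acceptor beads (10 ug/mL final), 30 min dark, luminescence read.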
# BAZ2B block: inhibitors of human BAZ2B bromodomain | Q9UIF8 | AlphaScreen BAZ2B-H3K14Ac peptide displacement | Potency, µM (series often up to 114 µM), inactives show at the highest dose activity change, negative = inhibition, hits mostly inhibitors | 4.4% of 360,000 active; note: % is set by controls: 0 for no effect and ±100 for the full control effect; nearly all actives have a fitted effect of over 60% in size
#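 Compounds, titrated to a top concentration of 110 uM, were incubated 30 min at room temperature with preformed BAZ2B/acetyl-K14 H3 peptide complex (50 nM each). Proximity signal was measured by AlphaScreen after 20 min with beads.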
# JMJD2A Tudor inh: blocks the human JMJD2A Tudor domain | O75164 | AlphaScreen JMJD2A-Tudor / H3K4me3 peptide binding | Potency, µM (titrated, usually from 114 µM), without a hit: at the highest dose activity change, negative = inhibition, actives largely listed as inhibitors | 4.4% of 390,000 active | AID 504339; note: % is set by controls: 0 for no effect and ±100 for the full control effect; nearly all actives have a fitted effect of over 50% in size
# G9a inh: inhibitors of human histone lysine methyltransferase G9a; Q96KQ7; G9a H3K9 monomethylation, AlphaScreen, 2 h; Potency, µM (highest dose often 102 µM), without a hit: at the highest dose activity, negative = inhibition, usual class: inhibitors; 8.8% of 350,000 active; note: % is set by controls: 0 for no effect and ±100 for the full control effect; nearly all actives have a fitted effect of over 75% in size
#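 Using a bead-based AlphaScreen, monomethylated H3K9 product from 2 h room-temperature reactions (G9a 20 nM, peptide 500 nM, SAM 20 uM) was detected with 0.5 ug/mL rabbit anti-H3K9me1 antibody.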
# An asterisk follows results filed as active; ? = inconclusive; . = no result shown; [ ] = another dose, or the depositor's remark. Calls come from the whole dose curve; as a rule, active = well fitted curve in the direction sought with a large enough effect; inconclusive = small, poorly fitted or top-dose-only effect, or another doubt; inactive = no such curve, though single readings can be large; an effect the other way counts as inactive or inconclusive. Potency is the fitted concentration of half-maximal effect.
SMILES,Sfp PPTase inh,HP1b binding inh,BAZ2B block,JMJD2A Tudor inh,G9a inh
COc1cccc(OC)c1C(=O)Nc1ccc(N2CCCC2)cc1,9%,-13%,?,?,13µM*
Cc1ccc(N2CCN(/N=C/c3ccccc3[N+](=O)[O-])CC2)cc1,7%,?,?,?,7.9µM*
O=c1c2ccccc2nc(N/N=C/c2c(O)ccc3ccccc23)n1O,40µM*,-15%,28µM*,50µM*,?
CN(C)c1ccc(CNc2ccccn2)cc1,21%,-14%,50µM*,56µM*,?
Nc1ccc(N=Nc2ccccc2)c2ccccc12,-15%,-9%,11µM*,35µM*,10µM*
CC(C)C1=NN(C(=O)c2ccccc2)C(O)(C(C)(C)C)C1 (centres undefined),5%,23%,?,-22%,10%[59 µM]
CCOc1ccc(CNS(=O)(=O)c2ccc3[nH]c(=O)ccc3c2)cc1,.,27%[57 µM],3%,-2%,13%[59 µM]
O=C1CCCCCCC1Sc1ccccc1[N+](=O)[O-] (centres undefined),-30%,?,?,-17%[11.4 µM],11µM*
CCC(=O)c1ccc(OCC(=O)OCC(=O)c2c(N)n(C)c(=O)n(C)c2=O)cc1,.,11%,31%,-13%,-17%[2.33 µM]
N/C(=N\OC(=O)C12CC3CC(CC(C3)C1)C2)c1ccncc1,18%,9%,0%,-9%,.
CC(=O)Nc1ccc(NC(=O)CSc2nnc(NC(=O)c3ccc(Br)o3)s2)cc1,4%,35%,?,-20%,16µM*
CCC(CO)Oc1cc(NCc2cccc(OC)c2)c2ncn(C(C)C)c2c1 (centres undefined),.,15%,.,?,.
COc1ccc(CCNC(=O)CCn2c(=O)c3cccn3c3cccnc32)c(OC)c1OC,.,23%,-11%,-4%,-32%[59 µM]
O=C(COC(=O)c1ccccc1Br)NC1CCCC1,1%,21%,-14%,3%,40µM*
O=C(NCCc1ccccc1)c1nc(-c2ccc(Cl)cc2)n2c1CCCCC2,.,-19%,25µM*,22µM*,14µM*
O=C(CCc1ccc(Oc2cc([N+](=O)[O-])cc([N+](=O)[O-])c2)cc1)Nc1cccc(Cl)c1,2%,?,?,-29%,8.9µM*
O=C(CSc1nc(-c2ccccc2)[nH]c1-c1ccccc1)Nc1ccc2c(c1)OCCO2,.,-15%,?,?,?
CSc1cccc(NC(=O)c2cc(S(=O)(=O)N3CCCC3)cn2C)c1,1%,19%,-26%,-3%,-36%
COC(=O)c1ccccc1NC(=O)CSc1nc(O)c(-c2ccccc2)c(=O)[nH]1,19%,40%,?,-2%[57.1 µM],-4%[59 µM]
O=C(Nc1ccccc1N1CCCC1)c1ccc(Cl)cc1Cl,9%,24%,6%,-29%,-7%
CCOc1ccc(C(=O)OCC(=O)Nc2cc(S(=O)(=O)N3CCOCC3)ccc2N2CCOCC2)cc1,.,58%,.,-3%,.
O=C1c2ccccc2C(=O)N1C1CCCCC1,-9%,83%,-6%,-1%,8%
CC1(C(=O)OCC(=O)N2c3ccccc3Sc3ccccc32)CC1(Cl)Cl (centres undefined),24%,44%,3%,-7%,19%[59 µM]
CCN(Cc1ccncc1)Cc1ccc(OC)c(OC)c1,?,?,?,25µM*,.
Nc1ncnc2c1c(-c1ccc(Oc3ccccc3)cc1)cn2C1CCCC1,?,?,40µM*,45µM*,14µM*
SMILES,Sfp PPTase inh,HP1b binding inh,BAZ2B block,JMJD2A Tudor inh,G9a inh
N#Cc1ccc(S(=O)(=O)NC[C@H]2O[C@@H](n3cnc4c(N)ncnc43)[C@H](O)[C@@H]2O)cc1,.,29%,.,-12%,.
CCN(CCCNC(=O)c1cc2c(Cl)nc3ccccc3c2s1)Cc1ccccc1,.,5%,?,?,-37%[59 µM]
CCOC(=O)C1CCCN(C(=O)c2cc(-c3ccc(F)cc3)nc3ccccc23)C1 (centres undefined),4%,0%,-12%,-6%,7%
COc1cc(C)nc(Oc2ccc(/C=N/O)cc2)n1,7%,24%,.,-1%,15%[59 µM]
COc1ccc(S(=O)(=O)N2CCN(C3CCN(Cc4ccccc4)CC3)CC2)cc1,14%,-5%,.,-13%,-4%[59 µM]
CCCCCOC(=O)CSc1nc2sc3c(c2c(=O)n1Cc1ccccc1)CC(C)(C)OC3,.,53%,-1%,13%,-33%[59 µM]
COc1cccc(N/C=C(\C#N)c2ccc(OCCCF)cc2)c1,9%,42%,4%,-25%,8%[59 µM]
COc1cccc(/C=N/Nc2snc(SC)c2C#N)c1,56µM*,10%,-37%,-17%,?
CC(C)CC(=O)Nc1nc2ccc(S(C)(=O)=O)cc2s1,20µM*,37%,-30%,-7%,50µM*
Cn1c(=O)[nH]c(=O)c2c1nc(Br)n2C/C=N/Nc1ccccc1,56µM*,37%,?,-31%,?
O=C(CN1CCN(C(=O)c2ccccc2)CC1)Nc1cc(S(=O)(=O)N2CCCC2)ccc1Cl,.,58%,-6%,-12%,-5%[0.501 µM]
Cc1ccc(CN2CCC(C(=O)Nc3cccc(-c4cccc(F)c4)c3)CC2)o1,-3%,21%,?,-24%,.
COc1ccc2[nH]c3c(c2c1)CCN1C(=O)C(CC(=O)NCCN2CCOCC2)C[C@H](C(=O)N2CCCCC2)[C@@]31CCc1ccccc1 (some centres undefined),.,8%,.,?,.
CC1CN(c2snnc2C=C2C(=O)OC(C)(C)OC2=O)CC(C)O1 (centres undefined),50µM*,24%,?,-23%,?
C#Cc1ccc(CN2CCN(CCCc3ccccc3)C(CCO)C2)cc1 (centres undefined),15%,16%,-24%,-23%,-2%[0.501 µM]
COc1ccc(-n2nc([N+](=O)[O-])c(=NCCc3ccc(C)cc3)n2O)cc1,-4%,?,?,50µM*,?
CC(C)OC(=O)/C(=C/c1ccc(Br)cc1)NC(=O)c1ccco1,4%,15%,-1%,-13%,5%[59 µM]
Cc1ccc(/C=C(/C#N)C(=O)NC(C)c2ccccc2)o1 (centres undefined),22µM*,23%,-1%,-11%,37%[59 µM]
O=C(Nc1ccc(Cl)cn1)c1cc2c(s1)-c1ccccc1OC2,0%,67%,6%,25%,.
Nc1ccc(Oc2cc(N)cc(Oc3ccccc3)c2)cc1,8%,?,50µM*,?,?
Cc1ccc2nc(Cl)c3cc(C(=O)NCCCN(C)Cc4ccccc4)sc3c2c1,.,-10%,22µM*,?,?
COc1cc(C2Nc3cccc4cccc(c34)N2)ccc1OC(C)=O,-30%,-37%,?,56µM*,14µM*
Cc1ccc2cccc(NC(=S)NC(=O)c3ccnn3C)c2n1,?,2%,-15%,?,-10%[59 µM]
O=c1oc(-c2ccco2)nc2ccccc12,-8%,39%,-9%,-3%,?
